Screen size: about 39,000 compounds; about 1,500 (3.8%) were called active. Shown is part of a subset that was picked to be rich in actives.
System: HSkMC (human skeletal muscle cells)
Assay: cytotoxicity call (relative viability < 0.9)
Details: 10 µM

SMILES	cytotoxicity call
C[C@@H]1CCCCO[C@H](CN(C)C(=O)c2ccccc2)[C@H](C)CN([C@H](C)CO)C(=O)c2cc(NS(=O)(=O)c3ccc(Cl)cc3)ccc2O1	inactive
O=C1CN(S(=O)(=O)Cc2ccccc2)C[C@@H]2[C@@H](c3ccc(C#Cc4ccc(F)cc4)cc3)[C@@H](CO)N12	active
Nc1ncn([C@@H]2C[C@H](O)[C@@H](CO)O2)c(=O)n1	inactive
COc1ccc(S(=O)(=O)N(C)C[C@@H]2Oc3ccc(NC(=O)c4ccncc4)cc3C(=O)N([C@@H](C)CO)C[C@H]2C)cc1	inactive
C[C@H](CO)N1C[C@H](C)[C@H](CN(C)C(=O)CN2CCOCC2)Oc2ncc(C#C[C@@H](C)O)cc2C1=O	inactive
C[C@@H]1CCCCO[C@@H](CN(C)Cc2ccc(C(F)(F)F)cc2)[C@H](C)CN([C@@H](C)CO)C(=O)c2cc(NC(=O)Nc3cccc4ccccc34)ccc2O1	inactive
C[C@@H]1CN([C@@H](C)CO)C(=O)c2cc(NS(=O)(=O)c3ccc(F)cc3)ccc2O[C@@H]1CN(C)Cc1ccc(Cl)c(Cl)c1	inactive
C[C@H](CO)N1C[C@H](C)[C@H](CN(C)S(=O)(=O)c2ccccc2)Oc2ccc(NC(=O)Cc3ccccc3)cc2C1=O	inactive
COc1ccc(S(=O)(=O)Nc2ccc3c(c2)CC(=O)N([C@H](C)CO)C[C@@H](C)[C@H](CN(C)Cc2ccc(Oc4ccccc4)cc2)O3)cc1	active
O=C(C[C@H]1CC[C@@H](NC(=O)Cc2ccccn2)[C@H](CO)O1)NCCCN1CCOCC1	inactive
C[C@H]1CN([C@@H](C)CO)C(=O)c2cccc(NC(=O)Nc3ccccc3)c2O[C@H]1CN(C)Cc1ccc(Cl)c(Cl)c1	inactive
COCC#Cc1ccc2c(c1)O[C@@H](CN(C)C(=O)CN(C)C)[C@H](C)CN([C@@H](C)CO)S2(=O)=O	inactive
C[C@@H]1CCCCO[C@H](CN(C)Cc2ccncc2)[C@@H](C)CN([C@@H](C)CO)C(=O)c2cc(NC(=O)Nc3ccccc3)ccc2O1	inactive
Cc1cc(C)nc(NS(=O)(=O)c2ccc(NC(=O)c3cccn(OCc4ccc(F)cc4)c3=O)cc2)n1	inactive
C[C@@H]1CN([C@H](C)CO)C(=O)c2cc(NC(=O)Nc3ccc(C(F)(F)F)cc3)ccc2O[C@H]1CN(C)Cc1ccc(Cl)c(Cl)c1	active
COc1cc2c(Oc3ccc(NC(=O)C4(C(=O)Nc5ccc(F)cc5)CC4)cc3F)ccnc2cc1OCCCN1CCOCC1	active
C[C@@H]1CCCCO[C@@H](CN(C)Cc2ccc(C(F)(F)F)cc2)[C@@H](C)CN([C@@H](C)CO)C(=O)c2cc(NC(=O)NC3CCCCC3)ccc2O1	active
COc1ccc(NC(=O)Nc2ccc3c(c2)CC(=O)N([C@@H](C)CO)C[C@H](C)[C@@H](CN(C)C(=O)Nc2ccc(C(F)(F)F)cc2)O3)cc1	inactive
Cc1ccc(S(=O)(=O)Nc2ccc3c(c2)C(=O)N([C@@H](C)CO)C[C@@H](C)[C@H](CN(C)Cc2ccc(C(F)(F)F)cc2)O3)cc1	inactive
NCC(=O)NCC(=O)O	inactive
CO[C@H](C(=O)N(C)C[C@H]1OCc2ccccc2-c2c(n(C)c3ccccc23)C(=O)N([C@@H](C)CO)C[C@H]1C)c1ccccc1	inactive
C[C@@H]1CN([C@H](C)CO)C(=O)c2cc(NC(=O)Nc3cccc4ccccc34)ccc2O[C@@H](C)CCCCO[C@@H]1CN(C)C(=O)C1CCCCC1	inactive
C[C@@H]1CCCCO[C@@H](CN(C)C(=O)Nc2ccc(C(F)(F)F)cc2)[C@H](C)CN([C@@H](C)CO)C(=O)c2cc(NS(=O)(=O)c3ccc(Cl)cc3)ccc2O1	inactive
COC1=C(OC)C(=O)C(CC=C(C)CCC=C(C)CCC=C(C)CCC=C(C)CCC=C(C)CCC=C(C)CCC=C(C)CCC=C(C)CCC=C(C)CCC=C(C)C)=C(C)C1=O	inactive

SMILES	cytotoxicity call
COC[C@H]1CN(C)N=C(C2CC2)O1	inactive
C[C@H]1CN([C@@H](C)CO)C(=O)Cc2cc(NC(=O)Nc3ccc4c(c3)OCO4)ccc2O[C@@H]1CN(C)Cc1ccc(-c2ccccc2)cc1	inactive
CN(C)CCOc1c(Br)cc(/C=C/C(=O)NCCCOc2c(Br)cc(CCN(C)C)cc2Br)cc1Br	inactive
C[C@H]1CN([C@@H](C)CO)C(=O)Cc2cc(NC(=O)Cc3cn(C)c4ccccc34)ccc2O[C@@H]1CN(C)Cc1ccc(Oc2ccccc2)cc1	inactive
C[C@H](CO)N1C[C@H](C)[C@H](CN(C)Cc2ccc(-c3ccccc3)cc2)Oc2ccc(NC(=O)Cc3cn(C)c4ccccc34)cc2C1=O	active
C[C@@H]1CN([C@@H](C)CO)C(=O)c2cc(NC(=O)CCC(F)(F)F)ccc2O[C@@H](C)CCCCO[C@@H]1CN(C)C(=O)CCC(F)(F)F	inactive
Nc1ncnc2c1ncn2C1OC(COP(=O)(O)OP(=O)([O-])OP(=O)([O-])O)C(O)C1O.[Na+].[Na+] (stereo not drawn)	inactive
C[C@@H]1CN([C@H](C)CO)C(=O)c2cc(NC(=O)C3CCCCC3)ccc2O[C@@H](C)CCCCO[C@@H]1CN(C)C(=O)c1ccccc1	inactive
C[C@@H]1CN([C@H](C)CO)C(=O)c2cc(NC(=O)c3ccncc3)ccc2O[C@@H](C)CCCCO[C@@H]1CN(C)C(=O)Nc1cccc2ccccc12	inactive
COc1ccc(S(=O)(=O)N(C)C[C@H]2OCCCC[C@@H](C)Oc3ccc(NC(=O)CCC(F)(F)F)cc3C(=O)N([C@@H](C)CO)C[C@@H]2C)cc1	inactive
C[C@@H]1CN([C@H](C)CO)C(=O)CCCn2cc(nn2)CO[C@H]1CN(C)S(=O)(=O)c1ccc(Oc2ccccc2)nc1	inactive
C[C@@H]1CCCCO[C@H](CN(C)C(=O)Nc2ccc(C(F)(F)F)cc2)[C@@H](C)CN([C@H](C)CO)C(=O)c2cc(NS(=O)(=O)c3ccccc3)ccc2O1	inactive
C[C@@H]1CN([C@H](C)CO)C(=O)Cc2cc(NS(=O)(=O)c3ccccc3)ccc2O[C@H]1CN(C)S(=O)(=O)c1cccs1	inactive
COc1ccc(CN(C)C[C@@H]2OCCCC[C@@H](C)Oc3ccc(NC(=O)Nc4ccc(C(F)(F)F)cc4)cc3C(=O)N([C@H](C)CO)C[C@H]2C)cc1	active
N[C@@H]1CC[C@@H](CCn2cc(-c3cccc(F)c3)nn2)O[C@H]1CO	inactive
Nc1nc(F)nc2c1ncn2[C@@H]1O[C@H](COP(=O)(O)O)[C@@H](O)[C@@H]1O	inactive
C[C@@H]1CCCCO[C@@H](CN(C)C(=O)C2CCCCC2)[C@@H](C)CN([C@@H](C)CO)C(=O)c2cc(NC(=O)C3CCCCC3)ccc2O1	inactive
C[C@@H]1O[C@@H](O[C@H]2[C@H](O[C@H]3[C@H](O)[C@@H](C(=O)O)O[C@@H](O[C@H]4CC[C@]5(C)[C@H]6CC[C@]78OC[C@@]9(CCC(C)(C)C[C@@H]97)[C@H](O)C[C@@]8(C)[C@]6(C)CC[C@H]5C4(C)C)[C@@H]3OC3O[C@H](CO)[C@@H](O)[C@H](O)[C@H]3O)O[C@H](CO)[C@H](O)[C@@H]2O)[C@H](O)[C@H](O)[C@H]1O (stereo partly drawn)	active
CCC(CCC(C)C1CCC2C3CC=C4CC(O)CCC4(C)C3CCC12C)C(C)C (stereo not drawn) [beta-SITOSTEROL ]	inactive
C[C@@H]1CCCCO[C@H](CN(C)C(=O)Nc2ccc(F)cc2)[C@@H](C)CN([C@H](C)CO)C(=O)c2cc(NC(=O)Nc3ccc4c(c3)OCO4)ccc2O1	inactive
C[C@@H]1CN([C@H](C)CO)C(=O)Cc2cc(NC(=O)CCC(F)(F)F)ccc2O[C@H]1CN(C)Cc1ccc(-c2ccccc2)cc1	inactive
CCCCCCc1nc(CCCc2cc3c(c(CCCCCC)n2)[Si](C(C)C)(C(C)C)O[C@H]3c2ccccc2)cc2c1[Si](C(C)C)(C(C)C)O[C@H]2c1ccccc1	inactive
C[C@H]1CN([C@@H](C)CO)C(=O)c2cccc(NC(=O)Nc3ccc(C(F)(F)F)cc3)c2O[C@@H]1CN(C)Cc1ccc2c(c1)OCO2	active
COc1ccncc1-c1ccccc1CN(C(=O)c1ccc(-c2ccc(C#N)cc2)o1)c1ccc(N2CCNCC2)cc1	active

Source: the antibiotic and cytotoxicity screens of Wong et al. (2023)
